Among the test systems are MOLT-4 leukemia; SR leukemia; RPMI-8226 leukemia; OVCAR-8 ovarian; OVCAR-5 ovarian; OVCAR-4 ovarian; SK-OV-3 ovarian; IGROV1 ovarian; OVCAR-3 ovarian; HS 578T breast; NCI/ADR-RES ovarian; T-47D breast; BT-549 breast; SW-620 colon; MCF7 breast; HCT-116 colon; HCC-2998 colon; KM12 colon; MDA-MB-435 melanoma.
Holding throughout (assay): NCI-60 one-dose screen, 48 h (100 = growth as untreated, 0 = no growth, -100 = all killed)
What all share (settings): 10 µM unless noted

This note sets out measurements from PubChem BioAssay (NCI).

Structures are written as SMILES. About 83,000 compounds went through this panel and 20% of them were active in at least one assay; those are over-represented in the sample as a whole.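 How to read the values: 0–100, growth inhibition (40 = 60% inhibited); 0, no net growth; -100 to 0, cell death (-40 = 40% of starting cells died; -100 = all dead).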 Values without a mark were called inactive. Calls of active or inactive are those of the source. The calls were made as follows: active = growth percent below 10; inactive = the rest.

As to `Fc1cccc(NCOOC2(OOCNc3cccc(F)c3)CCCCC2)c1`, the growth with MOLT-4 leukemia was 97.6%; in the experiment with SR leukemia, 31.5%; in the experiment on RPMI-8226 leukemia it was 99.6%; with OVCAR-8 ovarian it was 96.8%; in the experiment on OVCAR-5 ovarian it was 96.2%; in the experiment on OVCAR-4 ovarian it was 98.5%. The growth is 103% with SK-OV-3 ovarian; 40.1% with IGROV1 ovarian; 99.3% with OVCAR-3 ovarian; 104% with HS 578T breast; 77.8% in the experiment on NCI/ADR-RES ovarian; 86.8% in the experiment with T-47D breast. Besides, the growth with BT-549 breast was 102%; in the experiment on SW-620 colon, 104%; with MCF7 breast, 88.8%; in the experiment on HCT-116 colon it was 87.3%; in the experiment with HCC-2998 colon it was 105%; in the experiment on KM12 colon it was 94.6%.

In the case of `COC(=O)[C@@H](C)C[C@H](Cc1ccccc1)NC(=O)c1csc([C@@H](C[C@H](C(C)C)N(C)C(=O)C2(NC(=O)[C@H]3CCCCN3C)CC2)OC(C)=O)n1`, the growth was 9.45% (active) in the experiment with MOLT-4 leukemia; 11% in the experiment with SR leukemia; 12.8% with RPMI-8226 leukemia; 23.3% in the experiment with OVCAR-8 ovarian; 20.3% in the experiment with OVCAR-5 ovarian; 44.5% with OVCAR-4 ovarian. Also, the growth was 19.1% in the experiment on SK-OV-3 ovarian; 27.1% with IGROV1 ovarian; -16.4% (active) in the experiment on OVCAR-3 ovarian; 12% in the experiment with HS 578T breast; 61.8% with NCI/ADR-RES ovarian; 51.5% in the experiment on T-47D breast. Moreover, the growth with BT-549 breast was 12.8%; in the experiment with SW-620 colon, 22.2%; in the experiment with MCF7 breast it was 18.9%; with HCT-116 colon it was 0.459% (active); with HCC-2998 colon, -2.95% (active); in the experiment on KM12 colon, 5.25% (active).

Regarding `CC[C@]12C=CCN3CC[C@]4(C(=C(C(=O)OC)C1)Nc1cc(OC)c(OC(C)=O)cc14)[C@@H]32`, the growth in the experiment on MOLT-4 leukemia was 9.7% (active); with SR leukemia, 7.64% (active); in the experiment on RPMI-8226 leukemia, 7.27% (active); in the experiment with OVCAR-8 ovarian, 5.97% (active); with OVCAR-5 ovarian, 43%; in the experiment with OVCAR-4 ovarian, 38.6%. The growth in the experiment on SK-OV-3 ovarian is 2.29% (active); with IGROV1 ovarian, 26.3%; in the experiment with OVCAR-3 ovarian it was 14.1%; in the experiment with HS 578T breast, 46.7%; in the experiment with NCI/ADR-RES ovarian it was 9.28% (active); in the experiment on T-47D breast, 51.4%. The growth in the experiment with BT-549 breast is 3.35% (active); with SW-620 colon, 15.8%; with MCF7 breast, 13.1%; in the experiment on HCT-116 colon, 12%; with HCC-2998 colon, 12.8%; in the experiment on KM12 colon it was 9.09% (active).

Take `C/C(=C\c1ccn(-c2ccccc2N)n1)[C@@H]1C[C@@H]2O[C@]2(C)CCC[C@H](C)[C@H](O)[C@@H](C)C(=O)C(C)(C)[C@@H](O)CC(=O)O1`: the growth in the experiment on MOLT-4 leukemia is 12.4%; in the experiment on SR leukemia, 17.4%; in the experiment on RPMI-8226 leukemia it was 15.3%; with OVCAR-8 ovarian it was 26.2%; with OVCAR-5 ovarian it was 31.6%; in the experiment on OVCAR-4 ovarian it was 51.2%. The growth in the experiment with SK-OV-3 ovarian was 40.2%; in the experiment with IGROV1 ovarian it was 41.5%; with OVCAR-3 ovarian, -2.9% (active); with HS 578T breast, 7.14% (active); with NCI/ADR-RES ovarian, -4.02% (active); in the experiment on T-47D breast it was 36.4%. For the same compound, the growth was 15% in the experiment on BT-549 breast; -46.6% (active) with MDA-MB-435 melanoma; 18.6% with MCF7 breast; 12.1% in the experiment with HCT-116 colon; 3.48% (active) in the experiment with HCC-2998 colon; 14.6% with KM12 colon.

Take `COc1cccc(C=NC(Cc2cnc[nH]2)C(=O)O)c1O` (stereo unspecified): the growth in the experiment on MOLT-4 leukemia was 120%; with SR leukemia it was 132%; with RPMI-8226 leukemia, 48.1%; in the experiment on OVCAR-8 ovarian it was 81.1%; in the experiment on OVCAR-5 ovarian, 85.5%; in the experiment on OVCAR-4 ovarian it was 95.9%. The growth with SK-OV-3 ovarian is 102%; in the experiment with IGROV1 ovarian, 64.8%; with OVCAR-3 ovarian it was 102%; with HS 578T breast, 122%; in the experiment on NCI/ADR-RES ovarian, 98.4%; in the experiment with T-47D breast, 108%. For the same compound, the growth in the experiment with BT-549 breast was 91.1%; in the experiment on MDA-MB-435 melanoma, 84.2%; in the experiment on MCF7 breast it was 93.4%; in the experiment with KM12 colon it was 104%.

`CC(=O)Nc1nc2c(s1)CC[C@@]1(C)C2=CC[C@H]2[C@@H]3CC[C@H](O)[C@@]3(C)CC[C@@H]21`: the growth was 50.8% in the experiment on MOLT-4 leukemia; 24.9% in the experiment with SR leukemia; 34.1% with RPMI-8226 leukemia; 80% in the experiment with OVCAR-8 ovarian; 92.3% in the experiment with OVCAR-5 ovarian; 87.4% in the experiment with OVCAR-4 ovarian. Moreover, the growth in the experiment with SK-OV-3 ovarian was 81.9%; in the experiment on IGROV1 ovarian, 64.3%; in the experiment on OVCAR-3 ovarian it was 13.7%; in the experiment with HS 578T breast it was 60.5%; in the experiment on NCI/ADR-RES ovarian it was 45.5%; in the experiment on T-47D breast it was 82%. Further, the growth with BT-549 breast was 42.6%; with SW-620 colon, 44.8%; in the experiment with MCF7 breast, 24.6%; with HCT-116 colon it was 30.3%; in the experiment on HCC-2998 colon, 96%; with KM12 colon it was 49.4%.

Turning to `Clc1cccc(N2COOC3(OOC2)C2CC4CC(C2)CC3C4)c1`, the growth with MOLT-4 leukemia was 77.8%; in the experiment with SR leukemia it was 37.7%; in the experiment on RPMI-8226 leukemia, 53.8%; in the experiment with OVCAR-8 ovarian it was 58.1%; with OVCAR-5 ovarian it was 84.3%; in the experiment with OVCAR-4 ovarian, 95.3%. For the same compound, the growth with SK-OV-3 ovarian is 98.1%; in the experiment on IGROV1 ovarian, -54.4% (active); in the experiment on OVCAR-3 ovarian, 19.2%; in the experiment with HS 578T breast, 88.6%; in the experiment on NCI/ADR-RES ovarian it was 44.4%; in the experiment on T-47D breast it was 69.4%. Also, the growth with BT-549 breast is 88%; with SW-620 colon, 95.5%; with MCF7 breast, 93.1%; in the experiment on HCT-116 colon, 88.2%; with HCC-2998 colon, 98.1%.

Consider `COC(=O)[C@@H](C)C[C@H](Cc1ccc(F)cc1)NC(=O)c1csc([C@@H](C[C@H](C(C)C)N(C)C(=O)[C@@H](NC(=O)[C@H]2CCCCN2C)C(C)C)OC(C)=O)n1`, for which the growth was 18.3% with MOLT-4 leukemia; 14.9% with SR leukemia; 17.4% in the experiment with RPMI-8226 leukemia; 30% in the experiment on OVCAR-8 ovarian; 53.7% in the experiment with OVCAR-5 ovarian; 49.2% with OVCAR-4 ovarian. For the same compound, the growth is 21.4% in the experiment on SK-OV-3 ovarian; 25.3% with IGROV1 ovarian; -27.4% (active) in the experiment with OVCAR-3 ovarian; 34% in the experiment on HS 578T breast; 25.2% in the experiment with NCI/ADR-RES ovarian; 77.3% in the experiment with T-47D breast. The growth was -18.6% (active) with BT-549 breast; 26.9% in the experiment on SW-620 colon; 22.2% with MCF7 breast; 4.23% (active) with HCT-116 colon; 21.8% in the experiment on HCC-2998 colon; 12.4% in the experiment with KM12 colon.
